# This is a sample that favours compounds with a hit; in the whole collection about 8% have one here.
# HCMV inh: blocks human cytomegalovirus replication | activity change, negative = inhibition, % at 57.5 µM | HFF cells, HCMV-luciferase reporter, 72 h; stronger effect = lower value | actives 4.5% (n = 410,000); in the data active means activity change below about -60%; inconclusive means no clear call, values can overlap the other calls; inactive means above about -39%; further: on the % scale 0 is the no-effect control and ±100 the full control effect
#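 Compounds were evaluated in HFFs infected with an HCMV luciferase reporter virus (MOI 1 PFU/cell). Luciferase in lysates collected 72 h post infection served as the replication measure.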
# SARS PLpro yeast-1: blocks SARS-CoV papain-like protease in a yeast assay. actives 0.19% (n = 330,000). Potency, µM (titrated, usually from 32.9 µM), for inactives: at the top dose activity, positive = growth rescue, actives largely listed as activators. S. cerevisiae expressing SARS-CoV PLpro, growth rescue. AID 485353; calls by dose curve; further: potency means the concentration at half of the fitted maximal effect; 0% is about no effect; nearly all actives have a fitted effect of over 55% in size
# LASV entry inh: Lassa virus entry inhibition; Lassa virus pseudotype entry inhibition, cell reporter; Potency, µM (titrated, usually from 37.9 µM), inactives show top-dose activity change, negative = inhibition, actives largely listed as inhibitors; actives 1.2% (n = 300,000); calls by dose curve; tested in HEK293 cells; further: potency means the concentration at half of the fitted maximal effect; on the % scale 0 is the no-effect control and ±100 the full control effect; nearly all actives have a fitted effect of over 50% in size
# Marburg entry inh: Marburg virus entry inhibition; Marburg virus pseudotyped entry inhibition, cell reporter; Potency, µM (series often up to 37.8 µM), for inactives: at the highest dose activity change, negative = inhibition, actives largely listed as inhibitors; actives 1.8% (n = 300,000); calls by dose curve; tested in HEK293 cells; further: potency means the concentration at half of the fitted maximal effect; on the % scale 0 is the no-effect control and ±100 the full control effect
# HCV inh: blocks hepatitis C virus; Huh7.5.1 HCVcc-Cre infection, luciferase reporter, 44 h; Potency, µM (series often up to 41.8 µM), for inactives: at the top dose activity change, negative = inhibition, hits mostly inhibitors; actives 3.4% (n = 340,000); active means well fitted inhibition curve with a large enough effect; inconclusive means small, poorly fitted or top-dose-only effect, or another doubt; inactive means no such curve, though single readings can be large or run the other way; further: potency means the concentration at half of the fitted maximal effect; on the % scale 0 is the no-effect control and ±100 the full control effect
#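 Antiviral activity was scored by luciferase reporter output from cells infected with HCVcc-Cre (~0.5 moi) in presence of compound, 44 h infection period, cells seeded 1,000/well 4 h prior.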
# FMDV inh: antivirals against foot and mouth disease virus; FMDV antiviral cell-based qHTS; Potency, µM (doses to about 57.9 µM), inactives show at the top dose activity change, negative = inhibition, actives largely listed as inhibitors; actives 1.2% (n = 410,000); calls by dose curve; tested in HEK293T cells; further: read-out not given here; potency means the concentration at half of the fitted maximal effect; on the % scale 0 is the no-effect control and ±100 the full control effect; nearly all actives have a fitted effect of over 45% in size
# SARS PLpro yeast-2: Rescues yeast growth by inhibiting SARS-CoV PLpro; shares compounds with SARS PLpro yeast-1; yeast expressing SARS-CoV PLpro, growth phenotype rescue; calls only; actives 19% (n = 1,000); AID 652038; call rule not given here
# An asterisk follows results filed as active; i = inactive; ? = inconclusive; / = not tested or not shown; + = active, no number; ! = a repeat was not active; [ ] = another dose, or the depositor's remark.
SMILES,HCMV inh,SARS PLpro yeast-1,LASV entry inh,Marburg entry inh,HCV inh,FMDV inh,SARS PLpro yeast-2
CCSc1nnc(NC(=O)C(Cc2ccccc2)n2cccc2)s1 (centres undefined),-8.1,?,/,/,6.6%,-24.8%,i
CCOC(=O)C(C)/C(C)=N/NC(N)=S (centres undefined),?,?,18.8%,2.1%,2.9%,-11.7%,+
CCCCCCC(=O)Nc1nc(C)c(-c2csc(Nc3cc(OC)ccc3OC)n2)s1,2.7,?,/,-2.1%,-8.8%,-19.1%,i
COc1cc(OC)c(OC)cc1CN1CCc2nc(Nc3ccc4c(c3)OCCO4)ncc2C1,-25.4,/,0.5%[46.1 µM],/,/,?,/
CCCC(=O)NC(c1ccccc1Cl)c1ccc2cccnc2c1O (centres undefined),-97.3*,2.24µM*,?,0.891µM*,2µM*,-5.5%,+
C=CC[C@@H](CC(=O)N(CCO)Cc1ccccc1)C(=O)N[C@@H](C)COC(=O)[C@@H](CC=C)Cc1ccc(F)cc1,-12.3,-8.2%,/,/,?,?,/
COc1ccc(N=c2sc3ccccc3n2C)cc1,31.4,-14.4%,?,-14.4%,-25.9%,/,/
COC(=O)[C@@H]1[C@@H](c2ccccc2)[C@H]2C(=O)c3c(OC)cc(OC)cc3O[C@@]12c1ccc(OC)cc1,/,/,/,3.3%[14.2 µM],/,/,/
COc1ccccc1NC(c1cccnc1)c1ccc2cccnc2c1O (centres undefined),-1.5,4.47µM*,?,?,?,-29.8%,?
CCCC(=O)NC(c1ccc(N(C)C)cc1)c1ccc2cccnc2c1O (centres undefined),-98.2*,7.08µM*,?,?,3.16µM*,1.1%,?
CCN(CC)c1ccc(/C=N/NC(=O)Cc2cccs2)c(O)c1,-99.9*,5.01µM*,3.16µM*,16.4µM*,?,22.1%,i
Cc1cc[n+](CC(=O)c2ccc(NC(=O)c3ccccc3)cc2)cc1,-37.3,-2.8%,/,/,17.3%,-18.6%,/
CCNc1nc(NCc2ccccc2)nc(SCC(N)=O)n1,?,1.2%,-16.4%[46.1 µM],-7.3%[46.1 µM],-1.0%,-10.9%,/
Cc1c(C=O)c2ccccc2n1Cc1ccc([N+](=O)[O-])cc1,-4.7,?,?,?,9.1%,?,i
COc1cc2ncnc(NCc3cc(F)ccc3F)c2cc1OC,-8.7,-2.1%,?,2.7%,1.4%,-1.5%,/
COc1cccc(C(Nc2ccccn2)c2oc(CO)cc(=O)c2O)c1 (centres undefined),5.5,11.2µM*,3.5%,-4.1%,20.6%,-16.2%,i
COc1ccc(C)cc1S(=O)(=O)Nc1ccc(F)cc1,38.2,?,9.7%,?,-15.0%,76.4%,i
Cc1ccc(C(C(=O)NCc2ccccc2)N(Cc2cccs2)C(=O)c2ccc3c(c2)OCCO3)cc1 (centres undefined),-68.9*,?,6.51µM*,6.51µM*,?,-13.0%,i
CCOc1ccccc1-c1c2cc(O)c(=O)cc-2oc2cc(O)c(O)cc12,/,11.2µM*,?,?,-16.5%,?,+
COC(=O)c1sc2ccccc2c1S(=O)(=O)N1CCN(c2ccc(C(C)=O)cc2)CC1,30.2,/,3.6%[46.1 µM],/,/,-17.4%,/
COc1cccc(CN(C)C(=O)CC2C(=O)NCCN2C2Cc3ccccc3C2)c1 (centres undefined),16.8,/,-20.3%,17.9%,4.1%,-24.4%,i
C[C@H](N)CCP(=O)(O)O,/,/,/,/,/,-24.6%,/
CCOC(=O)c1c(S(=O)(=O)N2CCCC(C(=O)Nc3ccc(C)cc3C)C2)c(C)n(CC)c1C (centres undefined),-8.9,/,-10.6%[46.1 µM],/,/,0.0%,/
CCOc1ccc(C(=O)CC(=O)C(=O)NCCc2ccc(OC)c(OC)c2)cc1,8.8,20µM*,-11.4%,-40.7%,?,3.5%,?
C[C@@H]1O[C@@H](O[C@H]2C[C@@H](O)[C@]3(CO)[C@H]4[C@H](O)C[C@]5(C)[C@@H](C6COC(=O)C6)CC[C@]5(O)[C@@H]4CC[C@]3(O)C2)[C@H](O)[C@H](O)[C@H]1O (some centres undefined),-97.1*,?,1.64µM*,?,1µM*!,?,i
SMILES,HCMV inh,SARS PLpro yeast-1,LASV entry inh,Marburg entry inh,HCV inh,FMDV inh,SARS PLpro yeast-2
Cc1cccc(NC(=S)NCC2CCCO2)c1 (centres undefined),17.1,?,-8.5%,?,5.5%,33.1%,i
O=C(CSc1cccc[n+]1[O-])Nc1cccc(Oc2ccccc2)c1,26.4,?,?,-2.1%,-4.4%,5.1%,i
Cc1ccc2c(c1)=N/C(=N\c1[nH]c(O)c3ccccc13)N=2,12.6,/,/,/,/,22.3%,/
COc1ccc(S(=O)(=O)Nc2cccc3c2O[C@H](CN(C)Cc2ccc(Cl)c(Cl)c2)[C@@H](C)CN([C@H](C)CO)C3=O)cc1,-2.6,?,/,/,-5.2%,21.9%,?
COc1ccc(OC)c(-c2c3cc(O)c(=O)cc-3oc3cc(O)c(O)cc23)c1,/,?,?,20.6µM*,-11.5%,-26.4%,+
CCCCc1nc(NC[C@H]2CCCO2)c(C#N)c2c1COC(C)(C)C2,/,/,/,-12.7%,/,/,/
CNCCC1Sc2ccccc2Oc2ccccc21 (centres undefined),-29.5,0.3%,?,?,11.6%,5.9%,/
Cc1ccc(S(=O)(=O)N2CC(O)CC2C(=O)OCc2nc3sc(C)c(C)c3c(=O)[nH]2)cc1 (centres undefined),-26.2,?,1.5%,12.2%,5.9%,-4.0%,i
COCCCN1C(=O)C(O)=C(C(=O)c2ccco2)C1c1ccccc1 (centres undefined),-23.2,-4.6%,12.7%,14.0%,11.5%,4.6%,/
O=S(=O)(Nc1ccc(OC(F)F)cc1)c1ccc(-c2ccon2)s1,6.6,0.4%,18.7%[46.1 µM],?,-12.3%,14.2%,/
Cc1ccc2c(c1)c(=O)c(Br)c(C)n2Cc1ccccc1,-26.1,?,7.1%,-0.5%,?,-2.1%,i
CCOc1ccc(NC(=O)c2ccccc2O)cc1,14.5,-81.9%,?,?,-16.2%,-36.8%,/
COc1cccc(OCc2cc(=O)n3cc(C)sc3n2)c1,38.4,/,-13.7%[46.1 µM],9.3%[46.1 µM],/,39.3%,/
Cc1cc(=O)[nH]c(N/N=C/c2ccccn2)n1,-99.9*,?,7.08µM*,2.59µM*,1µM*,51.0%,i
COCCCNC(=O)c1c(NC(=O)C2COc3ccccc3O2)sc2c1CCCC2 (centres undefined),-14.4,?,-14.6%,13.6%,?,-18.6%,i
CCOC(=O)CN1C(=O)[C@]2(OCCC=C[C@@H]2C)c2ccccc21,/,/,/,1.2%[14.2 µM],/,/,/
O=C(N/N=C/c1ccc(O)c(O)c1O)/C(=C/c1ccc([N+](=O)[O-])cc1)NC(=O)c1ccccc1,22.7,2.51µM*,-12.9%,-23.8%,6.31µM*,-28.7%,i
COc1ccc(-c2cc(N3C(=O)Nc4ccccc4N3O)n[nH]2)cc1,-20.2,11.2µM*,-10.1%,-7.3%,-9.2%,-15.4%,i

# Screening data (PubChem BioAssay)
